From PubChem BioAssay (NCI)
Compounds without any hit were thinned out: in the full panel of roughly 79,000, 15% have a hit. The source made the active and inactive calls. No stated cut-off is given here; in the data, active means growth inhibition above about 70%; inactive means the rest.

test: NCI Yeast Anticancer Drug Screen. Data for the CLN2oe strain (AID 163);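 further: 0% = growth of vehicle-only control cultures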; conditions: S. cerevisiae CLN2oe strain, at 1.2 µM, hits give high values
Procedure, shortened: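 Whole-cell yeast growth assay. A strain engineered for altered cell-cycle control received compound, and inhibition relative to vehicle-treated cultures was recorded.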

Row | SMILES | growth inhibition
1 | C#CCN(Cc1ccc2nc(N)[nH]c(=O)c2c1)c1ccc(C(=O)NC(CCC(=O)O)C(=O)O)cc1 (stereo unspecified) | 3% (inactive)
2 | O=C(O)CNC(=S)Nc1ccccc1 | 2% (inactive)
3 | N/C(=N/N=C/c1cc(Br)cc(Br)c1O)NO | -6% (inactive)
4 | CC1=C(C(=O)NCc2ccccc2)C(c2ccccc2)C(C(=O)NCc2ccccc2)=C(C)N1 | -5% (inactive)
5 | COc1cc2ccnc(-c3c4ccccc4c(N)c4c(OC)c(OC)ccc34)c2cc1OC | -1% (inactive)
6 | CCOC(=O)C1=C(C)NC(C)=C(C(=O)OCCNC(=O)c2ccc(N=[N+]=[N-])cc2)C1c1ccccc1C(F)(F)F (stereo unspecified) | -3% (inactive)
7 | Cc1c(C)c(C)c(CSC(=N)N)c(C)c1C | -22% (inactive)
8 | O=C(CSC(=S)N1CCCCC1)Nc1nc2c(s1)CCCC2 | 3% (inactive)
9 | CC(=O)OC1CC2C(C)(C)C(=O)C=C[C@]2(C)C2CCC3(C)C(=CCC3[C@H](CO)C[C@H](O)C(=O)C(C)(C)O)[C@]12C (stereo partly specified) | -41% (inactive)
10 | CCCCCCOC(=O)NCCOC(=O)Nc1ccccc1 | 1% (inactive)
11 | C[C](C)(C)[Ge]([O][Ge]([c]1ccccc1)[c]1ccccc1)([O][Ge]([c]1ccccc1)[c]1ccccc1)[C](C)(C)C | 4% (inactive)
12 | CCc1c(Cl)c(C)cc(O)c1Cl | -7% (inactive)
13 | Cc1c2cccc(Sc3ccccc3)c2c2c3c(cccc13)[S+](c1ccccc1)C2 (stereo unspecified) | -3% (inactive)
14 | COc1cc2cc3c4cc(OC)c(OC)cc4cc[n+]3c(C)c2cc1OC | -22% (inactive)
15 | O=C1CSC(c2cccc(Cl)c2)N1c1ccc(-c2ccc(-n3c(-c4ccccc4)nc4ccccc4c3=O)cc2)cc1 (stereo unspecified) | 13% (inactive)
16 | CCOC(=O)C(C(=O)OCC)=P(c1ccccc1)(c1ccccc1)c1ccccc1 | 0% (inactive)
17 | Cc1nc2c(Br)cc(Br)cc2c(=O)n1-c1ccccc1NC1OCC(O)C(O)C1O (stereo unspecified) | 40% (inactive)

same assay, conditions: S. cerevisiae CLN2oe strain, at 3.7 µM, hits give high values

Row | SMILES | growth inhibition
18 | C#CCN(Cc1ccc2nc(N)[nH]c(=O)c2c1)c1ccc(C(=O)NC(CCC(=O)O)C(=O)O)cc1 (stereo unspecified) | 6% (inactive)
19 | O=C(O)CNC(=S)Nc1ccccc1 | -9% (inactive)
20 | N/C(=N/N=C/c1cc(Br)cc(Br)c1O)NO | -11% (inactive)
21 | CC1=C(C(=O)NCc2ccccc2)C(c2ccccc2)C(C(=O)NCc2ccccc2)=C(C)N1 | 1% (inactive)
22 | COc1cc2ccnc(-c3c4ccccc4c(N)c4c(OC)c(OC)ccc34)c2cc1OC | 7% (inactive)
23 | CCOC(=O)C1=C(C)NC(C)=C(C(=O)OCCNC(=O)c2ccc(N=[N+]=[N-])cc2)C1c1ccccc1C(F)(F)F (stereo unspecified) | -2% (inactive)
24 | Cc1c(C)c(C)c(CSC(=N)N)c(C)c1C | -18% (inactive)
25 | O=C(CSC(=S)N1CCCCC1)Nc1nc2c(s1)CCCC2 | -6% (inactive)
26 | CC(=O)OC1CC2C(C)(C)C(=O)C=C[C@]2(C)C2CCC3(C)C(=CCC3[C@H](CO)C[C@H](O)C(=O)C(C)(C)O)[C@]12C (stereo partly specified) | -14% (inactive)
27 | CCCCCCOC(=O)NCCOC(=O)Nc1ccccc1 | 4% (inactive)
28 | C[C](C)(C)[Ge]([O][Ge]([c]1ccccc1)[c]1ccccc1)([O][Ge]([c]1ccccc1)[c]1ccccc1)[C](C)(C)C | 18% (inactive)
29 | CCc1c(Cl)c(C)cc(O)c1Cl | -18% (inactive)
30 | Cc1c2cccc(Sc3ccccc3)c2c2c3c(cccc13)[S+](c1ccccc1)C2 (stereo unspecified) | -1% (inactive)
31 | COc1cc2cc3c4cc(OC)c(OC)cc4cc[n+]3c(C)c2cc1OC | -35% (inactive)
32 | O=C1CSC(c2cccc(Cl)c2)N1c1ccc(-c2ccc(-n3c(-c4ccccc4)nc4ccccc4c3=O)cc2)cc1 (stereo unspecified) | 11% (inactive)
33 | CCOC(=O)C(C(=O)OCC)=P(c1ccccc1)(c1ccccc1)c1ccccc1 | -1% (inactive)
34 | Cc1nc2c(Br)cc(Br)cc2c(=O)n1-c1ccccc1NC1OCC(O)C(O)C1O (stereo unspecified) | 35% (inactive)

same assay, conditions: S. cerevisiae CLN2oe strain, at 11.0 µM, hits give high values

Row | SMILES | growth inhibition
35 | C#CCN(Cc1ccc2nc(N)[nH]c(=O)c2c1)c1ccc(C(=O)NC(CCC(=O)O)C(=O)O)cc1 (stereo unspecified) | -14% (inactive)
36 | O=C(O)CNC(=S)Nc1ccccc1 | -3% (inactive)
37 | N/C(=N/N=C/c1cc(Br)cc(Br)c1O)NO | 25% (inactive)
38 | CC1=C(C(=O)NCc2ccccc2)C(c2ccccc2)C(C(=O)NCc2ccccc2)=C(C)N1 | -2% (inactive)
39 | COc1cc2ccnc(-c3c4ccccc4c(N)c4c(OC)c(OC)ccc34)c2cc1OC | 9% (inactive)
40 | CCOC(=O)C1=C(C)NC(C)=C(C(=O)OCCNC(=O)c2ccc(N=[N+]=[N-])cc2)C1c1ccccc1C(F)(F)F (stereo unspecified) | -2% (inactive)
41 | Cc1c(C)c(C)c(CSC(=N)N)c(C)c1C | -14% (inactive)
42 | O=C(CSC(=S)N1CCCCC1)Nc1nc2c(s1)CCCC2 | -14% (inactive)
43 | CC(=O)OC1CC2C(C)(C)C(=O)C=C[C@]2(C)C2CCC3(C)C(=CCC3[C@H](CO)C[C@H](O)C(=O)C(C)(C)O)[C@]12C (stereo partly specified) | -7% (inactive)
44 | CCCCCCOC(=O)NCCOC(=O)Nc1ccccc1 | 1% (inactive)
45 | C[C](C)(C)[Ge]([O][Ge]([c]1ccccc1)[c]1ccccc1)([O][Ge]([c]1ccccc1)[c]1ccccc1)[C](C)(C)C | 55% (inactive)
46 | CCc1c(Cl)c(C)cc(O)c1Cl | -4% (inactive)
47 | Cc1c2cccc(Sc3ccccc3)c2c2c3c(cccc13)[S+](c1ccccc1)C2 (stereo unspecified) | 96% (active)
48 | COc1cc2cc3c4cc(OC)c(OC)cc4cc[n+]3c(C)c2cc1OC | -28% (inactive)
49 | O=C1CSC(c2cccc(Cl)c2)N1c1ccc(-c2ccc(-n3c(-c4ccccc4)nc4ccccc4c3=O)cc2)cc1 (stereo unspecified) | 15% (inactive)
50 | CCOC(=O)C(C(=O)OCC)=P(c1ccccc1)(c1ccccc1)c1ccccc1 | -1% (inactive)
51 | Cc1nc2c(Br)cc(Br)cc2c(=O)n1-c1ccccc1NC1OCC(O)C(O)C1O (stereo unspecified) | 44% (inactive)
